Experimental data as given in PubChem BioAssay AID652053 (Broad Institute, 2013).
The whole screen tested about 1,300 compounds, of which about 930 (72%) were called active.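 The calls were made as follows: active = fitted curve reaches 40% activation signal increase at or below the top valid tested concentration in every replicate test; inconclusive = replicate tests disagree in their calls; inactive = all replicate tests inactive, including effects opposite the expected signal rise.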 So high a share suggests a set chosen from earlier hits. Only a sample is shown. Potency and affinity values are given separately.

Assay: miR-122 inhibitors in Huh7 reporter cells, dose response, cell-based, Huh7 psiCHECK-miR122, Renilla luciferase, cherry-pick (AID 652053)
Conditions: 48 h; series mostly up to 35 µM; activation (miR-122 inhibition): at the top concentration

Activation (miR-122 inhibition), inactive:
CCOC(=O)N1CCN(c2ncnc3c2oc2nc(C(C)C)c4c(c23)CCC4)CC1 -9.07%, CC(=O)Nc1ccc2nc(CN3CCC(CO)(CCc4ccccc4)CC3)ccc2c1 -3.36%, COc1ccc(N(Cc2ccccc2)S(=O)(=O)c2cccc(C(=O)NC3=NCCS3)c2)cc1 29.8%, CCOC(=O)c1[nH]c(C)c(C(=O)Nc2ccccc2C)c1C 1.56%, Cc1ccc(N2CC(C(=O)Nc3nccs3)CC2=O)cc1Cl (configuration not stated) 14.3%, c1csc(CNc2ncnc3ccc(-c4ccc5c(c4)OCO5)cc23)c1 -12.4%, CCC(=O)N(C)C[C@@H]1[C@@H](c2ccc(C3=CCCC3)cc2)[C@H](CO)N1C(=O)CC 6.67%, N#Cc1ccc(CSc2nnc(-c3cccnc3)o2)cc1 6.98%, COCCOC(=O)c1c(C)oc2ccc(NS(=O)(=O)c3ccc(C)cc3)cc12 37.7%, Cc1ccc(S(=O)(=O)NC(C)(C)CSc2nnc(Nc3ccccc3)s2)cc1 10.9%, CCc1noc(C)c1C(=O)OCC(=O)c1ccc(NC(C)=O)cc1F 8.21%, COc1ccccc1N1CCN(C(=O)CSc2nnc(NC(=O)C3CCC3)s2)CC1 -5.81%, CCCNC(=O)N1C[C@H]2[C@@H](c3ccccc31)[C@@H](CO)N2Cc1ccc(F)cc1 16.7%, O=C(c1ccccc1F)N1C[C@H]2[C@@H](c3ccccc31)[C@@H](CO)N2CC1CCCCC1 -11%, COc1cc(OC)cc(C(=O)N[C@H](C(=O)Nc2nc3ccccc3[nH]2)C(C)C)c1 -7.67%, O=C1N=C(N2CCc3ccccc3C2)S/C1=C\c1cccc(O)c1 -8.87%, Cc1ncc([N+](=O)[O-])n1CC(=O)Nc1ccc2c(c1)OCO2 -4.33%, COc1ccc(C(=O)Nc2ccccc2C(=O)N/N=C/c2ccccc2OC)cc1 13.4%, CCc1ccc(-c2cc(C(=O)NCc3ccccn3)c3ccccc3n2)cc1 7.44%, N/C(Cc1cccc2ccccc12)=N\OC(=O)c1ccc2c(c1)OCO2 -1.01%, CCOc1ccc(N2C(=O)c3cccnc3C2Nc2ccc(F)cc2)cc1 (configuration not stated) -5.12%, O=C(Nc1ccc2c(c1)OCCO2)C1CCN(S(=O)(=O)c2ccccc2)CC1 -3.73%, CCCC(=O)Nc1nc2ccc(NC(=O)c3c(F)c(F)c(OC)c(F)c3F)cc2s1 -14%, O=C(NC(=S)NCc1ccc2c(c1)OCO2)c1ccccc1 -7.87%, Cc1ccc(S(=O)(=O)N(C)C[C@@H]2Oc3ccc(NC(=O)Nc4ccc5c(c4)OCO5)cc3CC(=O)N([C@@H](C)CO)C[C@@H]2C)cc1 15.3%, CC1CCN(S(=O)(=O)N2CCC(C(=O)NCCc3ccccc3)CC2)CC1 3.92%, Cc1cc(C)cc(N(CC(=O)N2CCC(C)CC2)S(=O)(=O)c2ccccc2)c1 29.8%
